Results filed as inconclusive are left out. The source made the active and inactive calls. Calls follow the shape of the dose curve; as a rule, active = well fitted activation curve with a large enough effect in the repeat runs; inconclusive = weak or mixed curves; inactive = no such curve, though single readings can be large or run the other way. Positions of bridges follow the written chain, without caps; N, C: chain ends. Non-standard residues stand in square brackets, D forms with d. Residues, ends and D or L forms follow the SMILES beside them. *: point of attachment. X1 = CC[C@@H](C)[C@@H](N)C1=N[C@H](C(=O)*)CS1; d(aIle) = CC[C@H](C)[C@@H](N)C(=O)O; dOrn = NCCC[C@@H](N)C(=O)O
Each compound was assayed against Nuclear receptor subfamily 1 group I member 2 (Rattus norvegicus) (UniProt Q9R1A7) (assay: Rat pregnane X receptor (rPXR) activation by small molecules, qHTS assay (AID 1346983; also: nearly all actives have a fitted effect of over 20% in size)). Conditions: rPXR luciferase reporter cells, One-Glo luminescence, 24 h; max activation: stronger effect = higher value.
Sequence of Nuclear receptor subfamily 1 group I member 2 (Rattus norvegicus) (Q9R1A7 whole entry, looked up): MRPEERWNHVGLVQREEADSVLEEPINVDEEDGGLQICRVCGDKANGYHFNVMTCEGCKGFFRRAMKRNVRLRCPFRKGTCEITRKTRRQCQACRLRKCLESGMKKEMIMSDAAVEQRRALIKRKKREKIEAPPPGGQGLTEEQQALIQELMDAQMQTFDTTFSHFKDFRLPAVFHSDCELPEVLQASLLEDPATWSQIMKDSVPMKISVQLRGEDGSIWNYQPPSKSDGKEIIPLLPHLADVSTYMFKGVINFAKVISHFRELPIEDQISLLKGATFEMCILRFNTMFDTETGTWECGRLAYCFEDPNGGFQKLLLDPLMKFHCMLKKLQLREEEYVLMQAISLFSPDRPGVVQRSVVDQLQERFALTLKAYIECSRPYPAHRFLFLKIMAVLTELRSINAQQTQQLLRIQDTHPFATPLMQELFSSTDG
How it was run: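 Cell-based rPXR luciferase reporter assay, 2,000 cells per well, rested 5hr at 37 C before compound addition in DMSO, then 24 hr at 37 C. One-Glo reagent was added and luminescence read after 30 min at room temperature.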
% is scaled to controls: 0 for no effect and ±100 for the full control effect.

Compound	max activation
Oc1ccc(Cl)c2c1CCC2	0.0185% (inactive)
CCCCCCCCCCCCCCCCCCOCC(COP(=O)([O-])OCC[N+](C)(C)C)OC (configuration not stated)	-1.53% (inactive)
CNC(=O)OCc1cccc(COC(=O)NC)n1	8.37% (inactive)
CO/N=C(\C(=O)N[C@@H]1C(=O)N2C(C(=O)[O-])=C(C[n+]3ccc(N)n3CCO)CS[C@H]12)c1csc(N)n1	-1.9% (inactive)
C[C@H](O)CN(C)C	-2.23% (inactive)
Cc1cc(-c2ccc(N=Nc3ccc4c(S(=O)(=O)O)cc(S(=O)(=O)O)c(N)c4c3O)c(C)c2)ccc1N=Nc1ccc2c(S(=O)(=O)O)cc(S(=O)(=O)O)c(N)c2c1O	-5.28% (inactive)
CCOC(=O)[C@H](CCc1ccccc1)N[C@@H](C)C(=O)N1[C@H](C(=O)O)C[C@H]2CCCC[C@@H]21	-1.14% (inactive)
C[S+](C)CCC(N)C(=O)O (configuration not stated)	-3.19% (inactive)
N[C@H](C(=O)O)[C@@H]1CC(Cl)=NO1	-12.5% (inactive)
C[N+]1(CCCCC[N+]2(C)CCCC2)CCCC1	-2.61% (inactive)
CC1(C)CCC(NC(=O)[C@@H](N)CCC(=O)O)CC1	-2.85% (inactive)
OCC1(CO)COC(C(Cl)(Cl)Cl)OC1	-2.81% (inactive)

These compounds were tested against Nuclear receptor subfamily 1 group I member 2 (Homo sapiens) (UniProt O75469) (assay: CYP3A4 induction through human pregnane X receptor (PXR) by small molecules, qHTS assay (AID 1346984; also: nearly all actives have a fitted effect of over 40% in size)). Conditions: DPX-2 HepG2 PXR, CYP3A4-luciferin luminescence, 24 h; series mostly up to 46.1 µM; activation: at the top concentration.
How it was run: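 Quantitative HTS in DPX-2 cells, i.e. HepG2 transfected with PXR response element and CYP3A4-promoter luciferase. Compounds in DMSO incubated 24hr at 37C; then P450-Glo CYP3A4 substrate, 3uM final, 3hr; One-Glo luminescence.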

Compound	activation
O=C(O)/C=C/C(=O)Nc1ccc(S(=O)(=O)Nc2nccs2)cc1	-9.45% (inactive)
O=C(CCCN1CCN2CCCC2C1)c1ccc(F)cc1 (configuration not stated)	1.11% (inactive)
CC[C@@H](C)[C@@H](N)C1=N[C@H](C(=O)N[C@@H](CC(C)C)C(=O)N[C@@H](CCC(=O)O)C(=O)N[C@@H](C(=O)N[C@@H]2CCCCNC(=O)[C@@H](CC(N)=O)NC(=O)[C@@H](CC(=O)O)NC(=O)[C@@H](Cc3cnc[nH]3)NC(=O)[C@@H](Cc3ccccc3)NC(=O)[C@@H]([C@H](C)CC)NC(=O)[C@@H](CCCN)NC2=O)[C@@H](C)CC)CS1 (X1-LE[d(aIle)][dK][dOrn][dI][dF][dH][dD][dN]; lactam 4-C)	-6.99% [at 20.6 µM] (inactive)
C=CC[N+]1([C@H]2C[C@H]3[C@@H]4CC[C@H]5C[C@H](O)[C@@H](N6CCOCC6)C[C@]5(C)[C@H]4CC[C@]3(C)[C@H]2OC(C)=O)CCCC1	-7.83% (inactive)
O=C(O)/C=C/C(O)c1ccc(Cl)cc1 (configuration not stated)	-1.14% (inactive)
C=CC[N@@+]12CC[C@@]34c5ccccc5N5/C=C6/[C@H]7C[C@H]8[C@@]9(CC[N@@+]8(CC=C)C/C7=C/CO)c7ccccc7N(/C=C(/[C@@H](C[C@@H]31)/C(=C\CO)C2)[C@H]54)[C@@H]69	9.55% [at 20.6 µM] (inactive)
CN1C(=O)C[C@@H](C(=O)N[C@@H](Cc2cnc[nH]2)C(=O)N2CCC[C@H]2C(N)=O)NC1=O	-13.9% (inactive)
C[C@@H]1C(=O)NC2=Nc3cccc(Cl)c3CN21	11.7% (inactive)
C[C@]12O[C@H](C[C@]1(O)CO)n1c3ccccc3c3c4c(c5c6ccccc6n2c5c31)CNC4=O	-23.9% (inactive)
Cc1cn([C@H]2C[C@H](O)[C@@H](CO)O2)c(=O)[nH]c1=O	-1.87% (inactive)
FC(F)(F)COCC(F)(F)F	-1.37% (inactive)
CC(C)(O/N=C(\C(=O)N[C@@H]1C(=O)N2C(C(=O)[O-])=C(C[n+]3ccccc3)CS[C@H]12)c1csc(N)n1)C(=O)O	-0.247% [at 20.6 µM] (inactive)
CO/N=C(\C(=O)N[C@@H]1C(=O)N2C(C(=O)[O-])=C(C[n+]3cccc4c3CCC4)CS[C@H]12)c1csc(N)n1	-6.58% (inactive)
CC12CCC(C1)C(C)(C)C2=O (configuration not stated)	-4.4% (inactive)
C=CC1=C(C(=O)O)N2C(=O)[C@@H](NC(=O)/C(=N\O)c3csc(N)n3)[C@H]2SC1 (stereo in doubt)	-8.13% (inactive)
Cc1cc(N)c2ccccc2[n+]1CCCCCCCCCC[n+]1c(C)cc(N)c2ccccc21	-14.9% [at 20.6 µM] (inactive)
CC(=O)Nc1ccc(OC(C)=O)cc1	-5.05% (inactive)
NC(N)=NCc1cccc(I)c1	-9.85% (inactive)
CC(C)[C@H](NC(=O)[C@H](CC(=O)O)NC(=O)[C@H](CCCCN)NC(=O)[C@@H](N)CCCN=C(N)N)C(=O)N[C@@H](Cc1ccc(O)cc1)C(=O)O (H-RKDVY-OH)	4.76% (inactive)
CC1CCCC(C)N1NC(=O)c1ccc(Cl)c(S(N)(=O)=O)c1 (configuration not stated)	17.3% [at 20.6 µM] (inactive)

Compound	activation
O=C[C@H](O)[C@@H](O)[C@@H](O)[C@H](O)CO	8.94% (inactive)
CN[C@@H]1[C@@H](O[C@H]2O[C@H](CO)[C@@H](N)[C@H](O)[C@H]2O)O[C@H]2C[C@@H](N)[C@@H](O[C@H]3[C@H](O)[C@@H](O)[C@H](N)C[C@@H]3N)O[C@@H]2[C@@H]1O	-6.92% [at 20.6 µM] (inactive)
CC[C@H]1OC(=O)C[C@@H](O)[C@H](C)[C@@H](O[C@@H]2O[C@H](C)[C@@H](O[C@H]3C[C@@](C)(O)[C@@H](O)[C@H](C)O3)[C@H](N(C)C)[C@H]2O)[C@@H](CC=O)C[C@@H](C)C(=O)/C=C/C(C)=C/[C@@H]1CO[C@@H]1O[C@H](C)[C@@H](O)[C@@H](OC)[C@H]1OC	-3.75% (inactive)
C[C@@H]1O[C@@H](OC[C@H]2O[C@@H](Oc3c(-c4ccc(OCCO)c(OCCO)c4)oc4cc(OCCO)cc(O)c4c3=O)[C@H](O)[C@@H](O)[C@@H]2O)[C@H](O)[C@H](O)[C@H]1O	1.22% (inactive)
Cc1cc(C(=O)NCCc2ccc(S(=O)(=O)NC(=O)NN3CCCCCC3)cc2)no1	-7.07% (inactive)
NCC1CCC(C(=O)O)CC1 (configuration not stated)	-2.97% [at 20.6 µM] (inactive)
OCCCNc1ccccc1	-0.808% (inactive)
O=C(O)CCCC/C=C(\c1ccccc1)c1cccnc1	-4.83% (inactive)
Oc1ccc(Cl)c2c1CCC2	23.2% (inactive)
CCCCCCCCCCCCCCCCCCOCC(COP(=O)([O-])OCC[N+](C)(C)C)OC (configuration not stated)	-3.87% (inactive)
CNC(=O)OCc1cccc(COC(=O)NC)n1	21.2% (inactive)
CO/N=C(\C(=O)N[C@@H]1C(=O)N2C(C(=O)[O-])=C(C[n+]3ccc(N)n3CCO)CS[C@H]12)c1csc(N)n1	-6.7% (inactive)
C[C@H](O)CN(C)C	-1.73% (inactive)
Cc1cc(-c2ccc(N=Nc3ccc4c(S(=O)(=O)O)cc(S(=O)(=O)O)c(N)c4c3O)c(C)c2)ccc1N=Nc1ccc2c(S(=O)(=O)O)cc(S(=O)(=O)O)c(N)c2c1O	-15.9% (inactive)
CCOC(=O)[C@H](CCc1ccccc1)N[C@@H](C)C(=O)N1[C@H](C(=O)O)C[C@H]2CCCC[C@@H]21	20% (inactive)
C[S+](C)CCC(N)C(=O)O (configuration not stated)	-8.86% (inactive)
N[C@H](C(=O)O)[C@@H]1CC(Cl)=NO1	-10.3% (inactive)
C[N+]1(CCCCC[N+]2(C)CCCC2)CCCC1	-3.36% (inactive)
CC1(C)CCC(NC(=O)[C@@H](N)CCC(=O)O)CC1	-5.11% (inactive)
OCC1(CO)COC(C(Cl)(Cl)Cl)OC1	-8.6% (inactive)

— PubChem BioAssay (Tox21)
